Test results: PubChem BioAssay (NCI)
This is part of a sample that, as a whole, favours compounds with a hit. Of some 79,000 tested, about 15% had one in any assay. A number with no mark means an inactive call. Calls of active or inactive are those of the source. Cut-off read from the data, not from the text of the source: active = growth inhibition above about 70%; inactive = the rest.

Columns and labels:
[1] = NCI Yeast Anticancer Drug Screen. Data for the rad50 strain (AID 155);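 note: 0% = growth of vehicle-only cultures of the same strain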; settings: S. cerevisiae rad50 strain growth inhibition; at 50.0 µM; active compounds read high
Outline: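 Inhibition values express reduced yeast growth in compound-treated cultures relative to vehicle-treated controls.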

[2] = NCI Yeast Anticancer Drug Screen. Data for the mec2-1 strain (AID 157); settings: S. cerevisiae mec2-1 strain, at 50.0 µM, active compounds read high
Outline: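 Growth inhibition is read against vehicle-treated controls after compound exposure of the mec2-1 yeast strain, which is defective in DNA damage repair or cell cycle control.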

[3] = NCI Yeast Anticancer Drug Screen. Data for the sgs1 mgt1 strain (AID 161);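 note: 0% = growth of cultures given vehicle only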; settings: S. cerevisiae sgs1 mgt1 strain, at 50.0 µM, active compounds read high
Outline: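 Growth of a repair-deficient yeast mutant was monitored after compound treatment and expressed as inhibition relative to vehicle-treated cultures.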

[4] = NCI Yeast Anticancer Drug Screen. Data for the cln2 rad14 strain (AID 165);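 note: 0% = growth equal to vehicle treated cultures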; settings: S. cerevisiae cln2 rad14 strain, at 50.0 µM, active compounds read high
Outline: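 Growth inhibition, relative to vehicle-treated controls, is the read-out. The test organism is a yeast strain with defined genetic alterations, cln2 rad14.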

[5] = NCI Yeast Anticancer Drug Screen. Data for the bub3 strain (AID 167); settings: S. cerevisiae bub3 mutant strain, at 50.0 µM, active compounds read high
Outline: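 Steps: expose the mutant yeast strain to compound; grow alongside vehicle-treated cultures; measure growth; express inhibition against the vehicle cultures.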

[6] = NCI Yeast Anticancer Drug Screen. Data for the mlh1 rad18 strain (AID 175); settings: S. cerevisiae mlh1 rad18 strain growth inhibition; at 50.0 µM; active compounds read high
Outline: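 Cells of a genetically altered yeast strain, deficient in DNA damage repair, were treated with compound. Their growth was then compared with that of vehicle-treated cultures to give inhibition.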

SMILES | growth inhibition [1] | growth inhibition [2] [%] | growth inhibition [3] [%] | growth inhibition [4] [%] | growth inhibition [5] | growth inhibition [6]
CN(C)c1ccc(/C=N\NC(=S)NN2CCN(NC(=S)N/N=C\c3ccc(N(C)C)cc3)CC2)cc1 | 30.2% | 11.1 | 5.2 | 4.85 | 1.55% | 27.8%
N#Cc1c(N2CCCC2)ncn(Cc2ccccc2)c1=O | 0.7% | 12.8 | 0.2 | -30.8 | 7.15% | 4.7%
COC(=O)C(Cc1c[nH]c2ccccc12)NP(=O)(O)OCC1OC(n2cc(Br)c(=O)[nH]c2=O)CC1O (configuration not stated) | -34.8% | -15.4 | -9.25 | -12 | -16.3% | -10.1%
COc1cc(C=C(c2ccc(N(C)C)cc2)c2ccc(N(C)C)cc2)c2ccccc2c1OC | 22.9% | 14.5 | 3.15 | 27.3 | -12.8% | -42.5%
CC1OC(n2ccc3ccc([N+](=O)[O-])cc32)C(O)C(O)C1O (configuration not stated) | -5.2% | -3.85 | -32.7 | -12.2 | -27.8% | -21.4%
O=C(Nc1ccc(F)cc1)c1cc2c(cc1Cl)Sc1nccn1S2(=O)=O | -7% | -4 | -8.8 | 16.9 | 3.55% | 2.7%
O=C(O)c1ccc(-c2ccc(O)cc2)cc1 | 10.8% | 5.85 | 2 | -34 | -6.7% | 9.4%
CN(C)c1ccc(/C=N/NC(=O)c2ccccc2NC(=O)c2ccccc2)cc1 | -1.65% | -20.3 | -11.6 | -19.8 | 14.9% | 3.4%
CCCCCCCCN(CCCCCCCC)CC(O)c1cc(-c2ccccc2)nc2c(-c3ccccc3)cccc12 (configuration not stated) | 46.8% | 32.5 | 49.2 | 51.1 | 26.1% | 48.5%
Nc1ccc2ccccc2c1Cl | -9.05% | -38.5 | -11.4 | 6 | -44.4% | -11.3%
CCSC(SCC)C(NC(C)=O)C(O)C(O)COC(=O)c1ccccc1 (configuration not stated) | 6.05% | 17.3 | 17.4 | 12 | 1.35% | 25.2%
COC1=NC2(C)C(C)=C(c3ccccc3)C1(C)c1ccccc12 (configuration not stated) | -12.2% | -4.4 | -14.6 | -46.8 | 7.25% | -3.8%
COC1OC(COC(=O)c2ccc([N+](=O)[O-])cc2)C(O)C1SC#N (configuration not stated) | 43.5% | -2.3 | 41.3 | -10.1 | 13.2% | 42.8%
CC(=O)Nc1ccccc1-c1nc2cccnc2[nH]c1=O | -9.6% | 6.15 | 2.65 | -5.35 | -1.85% | -11.9%
O=C1CN(C=C(C(=O)c2ccccc2)C(=O)c2ccccc2)C(=S)N1 | -61.5% | -31.7 | -19.2 | -39 | -8.2% | -30.4%
C[S+](C)c1ccc(Cl)cc1 | -1.45% | -6.65 | -21.2 | 17.9 | 11.3% | 8.25%
CC(=O)C(C(C)=O)C(c1ccccn1)C(C(C)=O)C(C)=O | -6.7% | -0.65 | -4.05 | -0.65 | 6.8% | -6.45%
CNC1=C(Sc2ccc(C)cc2)C(=O)c2ccccc2C1=O | -4.9% | 1.8 | 5.4 | -0.45 | -9.05% | -8.7%
O=C(/C=C/c1ccco1)c1ccc(NCc2nc3ccccc3[nH]2)cc1 | 40.2% | -7 | 41.5 | 33.9 | 13.8% | 25.8%

SMILES | growth inhibition [1] | growth inhibition [2] [%] | growth inhibition [3] [%] | growth inhibition [4] [%] | growth inhibition [5] | growth inhibition [6]
Oc1[nH]c2ccccc2c1N=NC(=S)Nc1cccc(Cl)c1 | -0.35% | 4.4 | 55.5 | 35 | 23.5% | 15.2%
CCc1onc(-c2noc(CC)c2C)c1C | -5.35% | 6.5 | 0.25 | -9.35 | -1.5% | 12.3%
c1ccc(Oc2nnc3c4ccccc4ccn23)cc1 | 11.4% | -9.55 | 0.1 | -4.4 | 3.9% | -0.35%
COc1ccc(C2=NN(C(C)=O)c3nc4ccccc4nc3O2)cc1 | -25.2% | -28.8 | -20 | -5.9 | -24.6% | -12.6%
N#CCCOC(=O)Nc1ccccc1 | 21.9% | 2.4 | -6.7 | -40.6 | -8.3% | 0.6%
CCCCC#CCC#Cc1ccccc1 | -4.3% | 5.25 | 6.85 | 23.2 | -10.9% | 10.1%
NC1=NNC(=O)/C1=C/c1ccccc1 | 16.6% | 5.85 | 0.55 | -17.1 | -10.2% | 22.2%
O=C(Cn1ccnc1[N+](=O)[O-])c1ccc(F)cc1 | 62.8% | -13.9 | 33.9 | 4.6 | -9.9% | 13.3%
Cc1nc2cc(C)c(C)cc2[nH]1 | -7.55% | -1 | 3.75 | -9.15 | 8.9% | 5.8%
Nc1ccc(I)cc1 | -10.8% | -4.05 | -34.6 | -20.8 | -23.2% | -22.1%
COC(=O)CC#N | -13.3% | 4.9 | 10.1 | -2.75 | -1.2% | -13.3%
COC(=O)c1cc2ccccc2c2c3c(ccc12)OCO3 | 9.4% | -0.15 | -10.3 | -43.6 | -4.05% | -14.3%
O=C1CSC(c2cccs2)N1CCN1C(=O)CSC1c1cccs1 (configuration not stated) | 4.65% | -2.1 | -6.2 | -6.75 | 1.1% | -0.25%
N#Cc1c(=O)[nH]c(=O)n2c1[nH]c1ccccc12 | 14.7% | 19.3 | 11.9 | -32.4 | 12.1% | 8.15%
CN=[N+]([O-])c1ccccc1 | 1.75% | 17.9 | 4.35 | 15.2 | 10.9% | 1.6%
O=C(O)C1Cc2c([nH]c3ccccc23)C(c2ccccc2)N1 (configuration not stated) | 1.3% | 11.1 | 10.8 | -56.6 | -16.8% | 14.4%
Cc1ccc[n+](CCCCCCCC[n+]2cccc(C)c2)c1 | 54.7% | 2.7 | 44.4 | -2.25 | 3.4% | 33.2%
Oc1ccc(O)c(CCCCCc2cc(O)ccc2O)c1 | 76.3% (active) | 37.4 | 66.5 | 34.4 | 70.2% (active) | 97.7% (active)
